Measured values from PubChem BioAssay (NCATS).
Inconclusive results are not listed. Activity calls are given as the source filed them. Calls come from the whole dose curve; as a rule, active = well fitted cell-killing curve with a large enough effect; inconclusive = small, poorly fitted or top-dose-only effect, or effect the other way; inactive = flat fitted curve, though single readings scatter.

Columns and labels:
Assay in all cases: Primary qHTS to identify gynecologic anti-cancer compounds using libraries of approved drugs and bioactive compounds (AID 1345084); note: nearly all actives have a fitted effect of over 55% in size
[1] = system: CAOV3; details: Gynecologic cancer cell panel viability, ATPlite luminescence, 48 h; series mostly up to 57.5 µM
Procedure, shortened: (§1)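 Five-point cytotoxicity, 48 h drug exposure at 37 C, 5% CO2, on cells seeded 16 h beforehand. ATP content read by ATPlite luminescence.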

[2] = system: CASKI; details: Gynecologic cancer cell panel viability, ATPlite luminescence, 48 h; series mostly up to 57.5 µM
Procedure, shortened: as §1

[3] = system: Es-2; details: Gynecologic cancer cell panel viability, ATPlite luminescence, 48 h; series mostly up to 57.5 µM
Procedure, shortened: as §1

[4] = system: HeLa; details: Gynecologic cancer cell panel viability, ATPlite luminescence, 48 h; series mostly up to 57.5 µM
Procedure, shortened: as §1

[5] = system: Hek293T; details: Gynecologic cancer cell panel viability, ATPlite luminescence, 48 h, control line for the selectivity index; series mostly up to 57.5 µM
Procedure, shortened: as §1

[6] = system: JEG-3; details: Gynecologic cancer cell panel viability, ATPlite luminescence, 48 h; series mostly up to 57.5 µM
Procedure, shortened: as §1

[7] = system: OV90; details: Gynecologic cancer cell panel viability, ATPlite luminescence, 48 h; series mostly up to 57.5 µM
Procedure, shortened: as §1

[8] = system: PA-1; details: Gynecologic cancer cell panel viability, ATPlite luminescence, 48 h; series mostly up to 57.5 µM
Procedure, shortened: as §1

[9] = system: SKOV3; details: Gynecologic cancer cell panel viability, ATPlite luminescence, 48 h; series mostly up to 57.5 µM
Procedure, shortened: as §1

[10] = system: Tov-21-G; details: Gynecologic cancer cell panel viability, ATPlite luminescence, 48 h; series mostly up to 57.5 µM
Procedure, shortened: as §1
% is set by controls: 0 for no effect and ±100 for the full control effect.

Cc1cn(C[C@H](N)C(=O)O)c(=O)n(Cc2cc(-c3ccccc3)sc2C(=O)O)c1=O
inactive: Potency [1] | Potency [2] | Potency [3] | Potency [4] | Potency [5] | Potency [6] | Potency [7] | Potency [8] | Potency [9] | Potency [10]

COC(=O)C1(C)CCC(=O)C2(C)c3c(O)cc(C(C)C)cc3C(O)C(OC(C)=O)C12 (stereo not given)
inactive: Potency [1] | Potency [2] | Potency [3] | Potency [4] | Potency [5] | Potency [6] | Potency [7] | Potency [8] | Potency [9] | Potency [10]

CCCN1CCO[C@H]2c3cc(O)ccc3OC[C@@H]21
inactive: Potency [1] | Potency [2] | Potency [3] | Potency [4] | Potency [5] | Potency [6] | Potency [7] | Potency [8] | Potency [9] | Potency [10]

C=C[C@H]1[C@H](O[C@@H]2O[C@H](CO)[C@@H](O)[C@H](O)[C@H]2O)OC=C2C(=O)OCC[C@H]21
inactive: Potency [1] | Potency [2] | Potency [3] | Potency [4] | Potency [5] | Potency [6] | Potency [7] | Potency [8] | Potency [9] | Potency [10]

CCN1C[C@]2(COC(=O)c3ccccc3N3C(=O)C[C@H](C)C3=O)CC[C@H](OC)[C@@]34[C@@H]5C[C@H]6[C@H](OC)[C@@H]5[C@](O)(C[C@@H]6OC)[C@](O)([C@@H](OC)[C@H]23)[C@@H]14
inactive: Potency [1] | Potency [2] | Potency [3] | Potency [4] | Potency [5] | Potency [6] | Potency [7] | Potency [8] | Potency [9] | Potency [10]

CCN1C[C@]2(COC)[C@H](O)C[C@H](OC)[C@]34[C@@H]5C[C@]6(O)[C@H](OC(=O)c7ccccc7)[C@@H]5[C@@](O)([C@H]([C@H](OC)[C@H]23)[C@@H]14)[C@@H](O)[C@@H]6OC
inactive: Potency [1] | Potency [2] | Potency [3] | Potency [4] | Potency [5] | Potency [6] | Potency [7] | Potency [8] | Potency [9] | Potency [10]

CCc1c(C(=O)C(N)=O)c2c(OCC(=O)OC)cccc2n1Cc1ccccc1
inactive: Potency [1] | Potency [2] | Potency [3] | Potency [4] | Potency [5] | Potency [6] | Potency [7] | Potency [8] | Potency [9] | Potency [10]

C=C(CO)C(=O)O[C@H]1C/C(C)=C/CC/C(CO)=C/[C@H]2OC(=O)C(=C)[C@H]12
inactive: Potency [1] | Potency [2] | Potency [3] | Potency [4] | Potency [5] | Potency [6] | Potency [7] | Potency [8] | Potency [9] | Potency [10]

C=CC(C)(C)c1[nH]c2cccc3c2c1C[C@@H]1[C@@H]3[C@@H](OC(C)=O)[C@H](C)CN1C
inactive: Potency [1] | Potency [2] | Potency [3] | Potency [4] | Potency [5] | Potency [6] | Potency [7] | Potency [8] | Potency [9] | Potency [10]

C/C=C(\C)C(=O)OC1CC2C(C)(C)OC(=O)CC(OC(C)=O)C2(C)C2CC(OC(=O)C(C)C)C3(C)C(c4ccoc4)CC4OC43C12C (stereo not given)
inactive: Potency [1] | Potency [2] | Potency [3] | Potency [4] | Potency [5] | Potency [6] | Potency [7] | Potency [8] | Potency [9] | Potency [10]

C[C@@](O)(COc1ccc(C#N)cc1)C(=O)Nc1ccc(C#N)c(C(F)(F)F)c1
inactive: Potency [1] | Potency [2] | Potency [3] | Potency [4] | Potency [5] | Potency [6] | Potency [7] | Potency [8] | Potency [9] | Potency [10]

CN[C@H]1[C@H](O)[C@H](O[C@@H]2[C@@H](O)[C@H](O[C@H]3O[C@H]([C@H](C)O)[C@@H](O)[C@H](O)[C@H]3N)[C@@H](N)C[C@H]2N)OC[C@@]1(C)O
inactive: Potency [1] | Potency [2] | Potency [3] | Potency [4] | Potency [5] | Potency [6] | Potency [7] | Potency [8] | Potency [9] | Potency [10]

COCC1OC(=O)c2coc3c2C1(C)C1=C(C3=O)C2CCC(=O)C2(C)CC1O (stereo not given)
inactive: Potency [1] | Potency [2] | Potency [3] | Potency [4] | Potency [5] | Potency [6] | Potency [7] | Potency [8] | Potency [9] | Potency [10]

COC1CC(=O)C23C(=O)NC(CC(C)C)C2C(C)=C(C)C(OO)C3/C=C(\C)CCC(O)C1O (stereo not given)
inactive: Potency [1] | Potency [2] | Potency [3] | Potency [4] | Potency [5] | Potency [6] | Potency [7] | Potency [8] | Potency [9] | Potency [10]

O=C(N1CCOCC1)N1CCN(c2ccc(Cl)cc2)CC1
inactive: Potency [1] | Potency [2] | Potency [3] | Potency [4] | Potency [5] | Potency [6] | Potency [7] | Potency [8] | Potency [9] | Potency [10]

COC1CC(OC2CCC3(C)C(=CCC4C3CCC3(C)C(C(C)OC5OC(COC6OC(CO)C(O)C(O)C6O)C(O)C(O)C5O)CCC43O)C2)OC(C)C1OC1OC(C)C(O)C(OC)C1O (stereo not given)
inactive: activity change, negative = cytotoxicity [1] 3.88% [at 11.6 µM] | activity change, negative = cytotoxicity [2] 4.6% [at 11.6 µM] | activity change, negative = cytotoxicity [3] -3.02% [at 11.6 µM] | activity change, negative = cytotoxicity [4] -1.19% [at 11.6 µM] | activity change, negative = cytotoxicity [5] 5.95% [at 11.6 µM] | activity change, negative = cytotoxicity [6] -7.91% [at 11.6 µM] | activity change, negative = cytotoxicity [7] 0.938% [at 11.6 µM] | activity change, negative = cytotoxicity [8] 2.38% [at 11.6 µM] | activity change, negative = cytotoxicity [9] 25.2% [at 11.6 µM] | activity change, negative = cytotoxicity [10] 6.16% [at 11.6 µM]

CC(C)C1(OO)C=C2C(=O)CC3C(C)(C(=O)O)CCCC3(C)C2CC1 (stereo not given)
inactive: Potency [1] | Potency [2] | Potency [3] | Potency [4] | Potency [5] | Potency [6] | Potency [7] | Potency [8] | Potency [9] | Potency [10]

CN1C(=O)c2ccccc2NC(=O)C1Cc1ccccc1 (stereo not given)
inactive: Potency [1] | Potency [2] | Potency [3] | Potency [4] | Potency [5] | Potency [6] | Potency [7] | Potency [8] | Potency [9] | Potency [10]

C/C=C(\C)C(=O)OC1CC2C(CC=C3CC(OC4CC(OC)C(OC5CC(OC)C(OC6OC(C)C(OC7OC(CO)C(O)C(O)C7O)C(OC)C6O)C(C)O5)C(C)O4)CCC32C)C2(O)CCC(C(C)=O)C12C (stereo not given)
inactive: activity change, negative = cytotoxicity [1] 5.78% [at 11.6 µM] | activity change, negative = cytotoxicity [2] 19.1% [at 11.6 µM] | activity change, negative = cytotoxicity [3] 3.55% [at 11.6 µM] | activity change, negative = cytotoxicity [4] -1.26% [at 11.6 µM] | activity change, negative = cytotoxicity [5] 2.23% [at 11.6 µM] | activity change, negative = cytotoxicity [6] 1.45% [at 11.6 µM] | activity change, negative = cytotoxicity [7] 8.31% [at 11.6 µM] | activity change, negative = cytotoxicity [8] -3.75% [at 11.6 µM] | activity change, negative = cytotoxicity [9] 18.2% [at 11.6 µM] | activity change, negative = cytotoxicity [10] 3.39% [at 11.6 µM]

CCCCCCn1c(=O)c(C(=O)Nc2ccc(C(=O)OCCC)cc2)c(O)c2ccccc21
inactive: activity change, negative = cytotoxicity [1] 20.9% [at 11.6 µM] | activity change, negative = cytotoxicity [2] 4.2% [at 11.6 µM] | activity change, negative = cytotoxicity [3] 9.25% [at 11.6 µM] | activity change, negative = cytotoxicity [4] 18.5% [at 11.6 µM] | activity change, negative = cytotoxicity [5] 10.5% [at 11.6 µM] | activity change, negative = cytotoxicity [6] -0.73% [at 11.6 µM] | activity change, negative = cytotoxicity [7] 9.17% [at 11.6 µM] | activity change, negative = cytotoxicity [8] 1.75% [at 11.6 µM] | activity change, negative = cytotoxicity [9] -0.233% [at 11.6 µM] | activity change, negative = cytotoxicity [10] 0.105% [at 11.6 µM]

C[C@]12CC[C@H]3[C@@H]([C@H](O)CC4=CC(=O)CC[C@@]43C)[C@@H]1CC[C@@H]2O
inactive: Potency [1] | Potency [2] | Potency [3] | Potency [4] | Potency [5] | Potency [6] | Potency [7] | Potency [8] | Potency [9] | Potency [10]

CC(C)=C1CC[C@]23CO[C@H](C2)[C@@](O)(C(=O)O)CCC13 (stereo not given in full)
inactive: Potency [1] | Potency [2] | Potency [3] | Potency [4] | Potency [5] | Potency [6] | Potency [7] | Potency [8] | Potency [9] | Potency [10]

COc1c(C(C)C)cc2c(c1O)[C@@]1(C(=O)O)CCCC(C)(C)C1CC2 (stereo not given in full)
inactive: Potency [1] | Potency [2] | Potency [3] | Potency [4] | Potency [5] | Potency [6] | Potency [7] | Potency [8] | Potency [9] | Potency [10]

O=C1C[C@@H]2OCC=C3CN4CC[C@]56c7ccccc7N1[C@H]5[C@H]2[C@H]3C[C@H]46
inactive: Potency [1] | Potency [2] | Potency [3] | Potency [4] | Potency [5] | Potency [6] | Potency [7] | Potency [8] | Potency [9] | Potency [10]

C[C@@]12C[C@@H](c3ccoc3)OC(=O)C1CC[C@]1(C)[C@H]2[C@H]2C=C[C@]1(O)C(=O)O2 (stereo not given in full)
inactive: Potency [1] | Potency [2] | Potency [3] | Potency [4] | Potency [5] | Potency [6] | Potency [7] | Potency [8] | Potency [9] | Potency [10]

CC1=CC2/C=C(\C)CCC(O)C3OC(C)(C)OC3CC(=O)OC23C(=O)NC(CC(C)C)C3C1C (stereo not given)
inactive: Potency [1] | Potency [2] | Potency [3] | Potency [4] | Potency [5] | Potency [6] | Potency [7] | Potency [8] | Potency [9] | Potency [10]

CC1=C2C(=O)C3[C@@H](CC=C4C[C@@H](O)CC[C@@]43C)[C@@H]2CC[C@]12O[C@@H]1C[C@H](C)CN[C@H]1[C@H]2C (stereo not given in full)
inactive: Potency [1] | Potency [2] | Potency [3] | Potency [4] | Potency [5] | Potency [6] | Potency [7] | Potency [8] | Potency [9] | Potency [10]

CC1C/C=C/C(O)C(O)CC/C=C/c2cc(O)cc(O)c2C(=O)O1 (stereo not given)
inactive: Potency [1] | Potency [2] | Potency [3] | Potency [4] | Potency [5] | Potency [6] | Potency [7] | Potency [8] | Potency [9] | Potency [10]

Clc1ccc(OCC2=NCCN2)cc1Cl
inactive: Potency [1] | Potency [2] | Potency [3] | Potency [4] | Potency [5] | Potency [6] | Potency [7] | Potency [8] | Potency [9] | Potency [10]

OCCCCC#Cc1cncc(OC[C@@H]2CCN2)c1
inactive: Potency [1] | Potency [2] | Potency [3] | Potency [4] | Potency [5] | Potency [6] | Potency [7] | Potency [8] | Potency [9] | Potency [10]

CCCCCOc1cc2c(cc1-c1cc(/C=C/C(=O)O)ccc1O)C(C)(C)CCC2(C)C
inactive: Potency [1] | Potency [2] | Potency [3] | Potency [4] | Potency [5] | Potency [6] | Potency [7] | Potency [8] | Potency [9] | Potency [10]
